Assay results: the supplement of paper PMC10849652
Of roughly 8,800 targets only a part is listed; those with a hit were picked by preference. About 0.5% of all pairs of compound and target were hits.

Columns and labels:
Assay in all cases: log2 fold change, soluble protein after heating vs DMSO (PISA); higher = thermal stabilisation; K562 lysate, 10 uM; active = over 0.2 and 3.5 SD of the protein, either way, in both replicates (recomputed)
erlotinib = compound: C#Cc1cccc(Nc2ncnc3cc(OCCOC)c(OCCOC)cc23)c1 [erlotinib]
In short: (§1)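 Soluble protein was defined as the supernatant remaining after 21,000xg for 90 min, following pooling of heated aliquots and adjustment to 0.5% NP-40 at 4°C. Before that, crude K562 extract at 1 mg/mL protein in PBS pH 7.4 with 1 mM MgCl2 was treated with 10 μM compound for 30 min and heated for 3 min across 48°C-58°C. Quantification used TMTpro 16plex LC-MS/MS with channel sums equalised, and values are log-two fold changes in thermal stability relative to solvent controls from duplicates.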

[1] = compound: C/C(=N\NC(=O)C1=CC(=CC=C1)S(=O)(=O)N2CCOCC2)/C3=C(C=CC(=C3)Cl)O
In short: as §1

[2] = compound: C1=CC(=CC=C1C2=NC3=C(N2)C=C(C=C3)C(=O)N)OC4=CC=C(C=C4)Cl
In short: as §1

[3] = compound: C1=CC2=C(C=CC(=C2)/C=C\3/C(=O)NC(=NCC4=CC=CS4)S3)N=C1
In short: as §1

[4] = compound: C1=CC2=NC=CN=C2C=C1/C=C/3\C(=O)NC(=O)S3
In short: as §1

[5] = compound: C1=CC=C(C=C1)C2=NC(=C(N2)C3=CC=NC=C3)C4=CC(=C(C=C4)Cl)O
In short: as §1

[6] = compound: C1=CC=C2C(=C1)C3=NNC4=CC=CC(=C43)C2=O
In short: as §1

[7] = compound: C1CCN(C1)C(=O)NC2=CC=CC(=C2)NC3=NC=C(C(=N3)NCCC4=CN=CN4)Br
In short: as §1

[8] = compound: C1CN(CCC1(CC2=CC=C(C=C2)Cl)N)C3=NC=NC4=C3C=CN4
In short: as §1

IRAK-1-4 Inhibitor I = compound: C1COCCN1CCN2C3=CC=CC=C3N=C2NC(=O)C4=CC(=CC=C4)[N+](=O)[O-] [IRAK-1-4 Inhibitor I]
In short: as §1

ibrutinib = compound: C=CC(=O)N1CCC[C@@H](n2nc(-c3ccc(Oc4ccccc4)cc3)c3c(N)ncnc32)C1 [ibrutinib]
In short: as §1

[9] = compound: CC(=O)c1cnc2ccc(-c3cc(Cl)c(O)c(Cl)c3)nc2c1N[C@H]1CC[C@H](CN(C)C)CC1
In short: as §1

ralimetinib = compound: CC(C)(C)Cn1c(N)nc2ccc(-c3[nH]c(C(C)(C)C)nc3-c3ccc(F)cc3)nc21 [ralimetinib]
In short: as §1

[10] = compound: CC(C)(O)CC(=O)NCCn1ccc2ncnc(Nc3ccc(Oc4cccc(C(F)(F)F)c4)c(Cl)c3)c21
In short: as §1

[11] = compound: CC(C)C1=C2N=C(C=C(N2N=C1)NCC3=CC=CC=C3)NCCCCCCN
In short: as §1

[12] = compound: CC1=C(C(CC(=O)N1)C2=CC=C(C=C2)C(F)(F)F)C(=O)NC3=C(C=C4C(=C3)C=NN4)F
In short: as §1

[13] = compound: CC1=C(C2=C(C=C1)C(=O)C3=CC=CC=C3N2CCCN)C
In short: as §1

[14] = compound: CC1=C(C=C(C=C1)NC(=O)C2=CC(=CC=C2)C(C)(C)C#N)NC3=CC4=C(C=C3)N=CN(C4=O)C
In short: as §1

[15] = compound: CC1=C(C=C(C=C1)NC(=O)C2=CC(=CC=C2)N(C)C)NC(=O)C3=CC=C(C=C3)O
In short: as §1

[16] = compound: CC1=CC=C(C=C1)SC2=C3C=C(SC3=CN=C2)C(=O)N
In short: as §1

Measured: log2 fold change

UFSP2 (UniProt Q9NUQ7)
Chain of UniProt Q9NUQ7 (Q9NUQ7 whole entry, looked up): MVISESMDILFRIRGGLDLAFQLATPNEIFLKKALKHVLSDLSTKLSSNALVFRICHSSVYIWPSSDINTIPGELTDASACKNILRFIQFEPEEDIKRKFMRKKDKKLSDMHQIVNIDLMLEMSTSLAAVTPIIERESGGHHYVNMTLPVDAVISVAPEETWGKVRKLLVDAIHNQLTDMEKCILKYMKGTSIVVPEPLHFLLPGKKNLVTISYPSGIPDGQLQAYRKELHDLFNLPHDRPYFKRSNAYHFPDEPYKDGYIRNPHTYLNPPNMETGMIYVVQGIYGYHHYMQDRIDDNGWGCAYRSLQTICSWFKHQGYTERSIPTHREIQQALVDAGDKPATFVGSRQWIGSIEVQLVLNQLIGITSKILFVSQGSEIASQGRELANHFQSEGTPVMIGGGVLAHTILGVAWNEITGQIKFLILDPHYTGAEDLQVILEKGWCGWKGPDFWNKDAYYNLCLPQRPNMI
inactive: erlotinib -0.04 | [1] -0.034 | [2] 0.028 | [3] 0.098 | [4] -0.015 | [5] -0.042 | [6] -0.055 | [7] -0.026 | [8] -0.037 | IRAK-1-4 Inhibitor I 0.023 | ibrutinib 0.004 | [9] -0.005 | ralimetinib 0.023 | [10] -0.004 | [11] -0.023 | [12] 0.01 | [13] 0.005 | [14] -0.036 | [15] -0.003 | [16] -0.006

UBA1 (UniProt P22314)
Chain of UniProt P22314 (P22314 whole entry, looked up): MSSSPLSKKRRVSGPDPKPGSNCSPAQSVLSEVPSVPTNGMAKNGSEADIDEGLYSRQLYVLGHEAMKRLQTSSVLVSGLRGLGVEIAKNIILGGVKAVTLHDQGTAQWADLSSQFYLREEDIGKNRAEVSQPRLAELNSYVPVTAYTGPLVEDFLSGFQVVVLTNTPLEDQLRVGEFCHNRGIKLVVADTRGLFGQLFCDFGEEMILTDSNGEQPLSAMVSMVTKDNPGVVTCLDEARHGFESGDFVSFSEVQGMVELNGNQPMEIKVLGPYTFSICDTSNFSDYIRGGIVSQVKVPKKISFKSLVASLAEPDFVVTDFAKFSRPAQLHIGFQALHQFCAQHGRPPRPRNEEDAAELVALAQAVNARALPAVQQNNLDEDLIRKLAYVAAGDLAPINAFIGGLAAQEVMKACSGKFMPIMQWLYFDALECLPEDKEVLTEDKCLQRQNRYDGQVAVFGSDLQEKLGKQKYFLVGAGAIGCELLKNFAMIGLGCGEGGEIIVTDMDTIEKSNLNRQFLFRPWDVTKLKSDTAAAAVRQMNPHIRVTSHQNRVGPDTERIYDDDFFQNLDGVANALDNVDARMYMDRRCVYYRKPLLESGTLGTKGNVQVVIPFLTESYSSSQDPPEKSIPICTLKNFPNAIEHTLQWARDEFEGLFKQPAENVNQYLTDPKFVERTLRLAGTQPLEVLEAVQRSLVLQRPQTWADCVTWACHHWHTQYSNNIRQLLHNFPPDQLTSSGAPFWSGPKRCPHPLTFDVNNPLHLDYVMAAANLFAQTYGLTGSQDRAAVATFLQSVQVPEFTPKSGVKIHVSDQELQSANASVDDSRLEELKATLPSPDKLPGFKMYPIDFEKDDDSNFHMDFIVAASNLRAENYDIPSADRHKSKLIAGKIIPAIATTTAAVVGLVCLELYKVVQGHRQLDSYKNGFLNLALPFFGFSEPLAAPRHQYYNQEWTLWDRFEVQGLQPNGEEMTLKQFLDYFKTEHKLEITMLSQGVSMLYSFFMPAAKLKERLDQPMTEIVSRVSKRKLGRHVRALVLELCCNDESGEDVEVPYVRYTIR
inactive: erlotinib 0.034 | [1] 0.017 | [2] -0.022 | [3] 0.003 | [4] 0.004 | [5] 0.002 | [6] -0.044 | [7] 0 | [8] 0.02 | IRAK-1-4 Inhibitor I -0.013 | ibrutinib -0.002 | [9] 0.003 | ralimetinib 0.053 | [10] 0 | [11] 0.027 | [12] -0.018 | [13] 0.006 | [14] 0 | [15] 0.015 | [16] 0.02

TRAPPC12 (UniProt Q8WVT3)
Chain of UniProt Q8WVT3 (Q8WVT3 whole entry, looked up): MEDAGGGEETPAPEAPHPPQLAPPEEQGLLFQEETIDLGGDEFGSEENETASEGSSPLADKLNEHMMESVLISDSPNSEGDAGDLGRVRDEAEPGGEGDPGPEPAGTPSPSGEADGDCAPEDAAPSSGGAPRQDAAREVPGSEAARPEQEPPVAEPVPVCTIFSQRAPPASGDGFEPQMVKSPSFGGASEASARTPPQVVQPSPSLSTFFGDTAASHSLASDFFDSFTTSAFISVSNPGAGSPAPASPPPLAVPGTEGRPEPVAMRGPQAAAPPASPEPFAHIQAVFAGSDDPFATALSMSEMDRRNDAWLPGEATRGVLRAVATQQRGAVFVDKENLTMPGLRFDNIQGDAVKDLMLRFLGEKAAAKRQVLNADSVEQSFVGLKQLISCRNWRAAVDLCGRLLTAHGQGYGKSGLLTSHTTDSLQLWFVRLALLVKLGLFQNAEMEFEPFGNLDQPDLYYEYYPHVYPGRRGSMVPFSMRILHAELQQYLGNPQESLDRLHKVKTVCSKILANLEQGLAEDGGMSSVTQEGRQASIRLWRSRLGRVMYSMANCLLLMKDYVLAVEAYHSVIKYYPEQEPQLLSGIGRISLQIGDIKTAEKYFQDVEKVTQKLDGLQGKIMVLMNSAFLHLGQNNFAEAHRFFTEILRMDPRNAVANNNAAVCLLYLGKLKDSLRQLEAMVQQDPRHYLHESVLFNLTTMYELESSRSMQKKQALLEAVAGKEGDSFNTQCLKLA
inactive: erlotinib -0.049 | [1] -0.01 | [2] -0.048 | [3] -0.047 | [4] -0.018 | [5] -0.005 | [6] -0.061 | [7] -0.003 | [8] -0.005 | IRAK-1-4 Inhibitor I 0.027 | ibrutinib 0.001 | [9] -0.011 | ralimetinib 0.064 | [10] 0.02 | [11] -0.014 | [12] -0.022 | [13] -0.003 | [14] 0.008 | [15] -0.001 | [16] 0.009

UBR1 (UniProt Q8IWV7)
inactive: erlotinib 0.01 | [1] 0.058 | [2] -0.055 | [3] -0.002 | [4] 0.026 | [5] 0.015 | [6] -0.016 | [7] -0.047 | [8] 0.008 | IRAK-1-4 Inhibitor I 0.002 | ibrutinib 0.007 | [9] 0.005 | ralimetinib 0.015 | [10] -0.044 | [11] -0.014 | [12] -0.011 | [13] 0.004 | [14] -0.004 | [15] -0.03 | [16] -0.008

TDRD3 isoform 3 (UniProt Q9H7E2)
Chain of UniProt Q9H7E2 (Q9H7E2 whole entry, looked up): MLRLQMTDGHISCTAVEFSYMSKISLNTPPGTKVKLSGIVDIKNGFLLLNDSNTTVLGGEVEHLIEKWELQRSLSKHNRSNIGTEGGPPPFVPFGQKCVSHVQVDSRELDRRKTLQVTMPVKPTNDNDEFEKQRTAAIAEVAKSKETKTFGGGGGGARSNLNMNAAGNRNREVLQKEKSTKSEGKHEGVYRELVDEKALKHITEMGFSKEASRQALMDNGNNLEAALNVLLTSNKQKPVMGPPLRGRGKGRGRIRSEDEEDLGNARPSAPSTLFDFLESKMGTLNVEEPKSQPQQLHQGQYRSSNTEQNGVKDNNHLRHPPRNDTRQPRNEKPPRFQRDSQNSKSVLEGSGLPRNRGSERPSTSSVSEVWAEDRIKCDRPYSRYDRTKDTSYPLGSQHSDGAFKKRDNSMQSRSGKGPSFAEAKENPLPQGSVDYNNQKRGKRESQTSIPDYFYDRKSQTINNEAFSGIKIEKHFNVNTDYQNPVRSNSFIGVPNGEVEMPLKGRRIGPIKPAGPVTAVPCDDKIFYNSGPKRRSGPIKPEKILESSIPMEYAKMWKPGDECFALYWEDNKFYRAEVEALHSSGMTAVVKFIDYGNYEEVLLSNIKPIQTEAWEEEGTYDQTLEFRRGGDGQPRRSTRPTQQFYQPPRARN
inactive: erlotinib 0.051 | [1] -0.029 | [2] -0.019 | [3] 0.086 | [4] 0.005 | [5] 0.257 | [6] -0.085 | [7] -0.059 | [8] 0 | IRAK-1-4 Inhibitor I 0.051 | ibrutinib -0.03 | [9] 0.009 | ralimetinib -0.094 | [10] 0.01 | [11] -0.018 | [12] -0.073 | [13] -0.004 | [14] 0 | [15] -0.102 | [16] 0.026

TUBA1B (UniProt P68363)
Chain of UniProt P68363 (P68363 whole entry, looked up): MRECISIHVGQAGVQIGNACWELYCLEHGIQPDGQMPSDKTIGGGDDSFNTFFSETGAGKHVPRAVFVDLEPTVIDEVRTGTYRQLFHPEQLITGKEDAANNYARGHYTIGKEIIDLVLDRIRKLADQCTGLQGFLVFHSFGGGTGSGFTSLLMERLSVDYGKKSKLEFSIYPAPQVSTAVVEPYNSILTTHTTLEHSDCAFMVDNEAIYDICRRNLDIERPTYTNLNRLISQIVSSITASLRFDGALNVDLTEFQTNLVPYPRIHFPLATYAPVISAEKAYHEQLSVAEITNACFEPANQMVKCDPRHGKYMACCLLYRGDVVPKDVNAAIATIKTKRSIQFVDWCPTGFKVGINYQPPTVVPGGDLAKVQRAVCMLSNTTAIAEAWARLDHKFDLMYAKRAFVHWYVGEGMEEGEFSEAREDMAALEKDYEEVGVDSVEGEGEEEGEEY
inactive: erlotinib 0.031 | [1] -0.022 | [2] 0.009 | [3] -0.018 | [4] 0.006 | [5] -0.013 | [6] -0.018 | [7] 0.009 | [8] 0.02 | IRAK-1-4 Inhibitor I 0.022 | ibrutinib -0.012 | [9] 0.008 | ralimetinib 0.025 | [10] 0.003 | [11] 0.021 | [12] -0.011 | [13] -0.003 | [14] 0.018 | [15] 0.022 | [16] 0.005

TUBB (UniProt P07437)
Chain of UniProt P07437 (P07437 whole entry, looked up): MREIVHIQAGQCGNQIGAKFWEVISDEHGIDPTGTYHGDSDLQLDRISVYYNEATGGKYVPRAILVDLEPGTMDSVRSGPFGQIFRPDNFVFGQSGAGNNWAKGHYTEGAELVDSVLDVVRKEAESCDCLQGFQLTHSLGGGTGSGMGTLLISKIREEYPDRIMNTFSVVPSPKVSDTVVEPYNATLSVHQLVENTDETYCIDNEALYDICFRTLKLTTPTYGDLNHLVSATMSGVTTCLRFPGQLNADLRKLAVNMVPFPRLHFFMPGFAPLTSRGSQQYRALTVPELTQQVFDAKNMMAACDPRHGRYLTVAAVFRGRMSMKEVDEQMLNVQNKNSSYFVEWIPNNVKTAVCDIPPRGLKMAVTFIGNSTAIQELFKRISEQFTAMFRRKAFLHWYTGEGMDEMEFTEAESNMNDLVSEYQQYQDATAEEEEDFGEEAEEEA
inactive: erlotinib 0.029 | [1] -0.017 | [2] 0.014 | [3] -0.006 | [4] 0.008 | [5] 0.008 | [6] -0.03 | [7] 0.006 | [8] 0.043 | IRAK-1-4 Inhibitor I 0.027 | ibrutinib -0.013 | [9] 0.011 | ralimetinib 0.038 | [10] -0.009 | [11] 0.037 | [12] 0.049 | [13] 0.003 | [14] 0.007 | [15] 0.014 | [16] 0.009

TUBB6 (UniProt Q9BUF5)
Chain of UniProt Q9BUF5 (Q9BUF5 whole entry, looked up): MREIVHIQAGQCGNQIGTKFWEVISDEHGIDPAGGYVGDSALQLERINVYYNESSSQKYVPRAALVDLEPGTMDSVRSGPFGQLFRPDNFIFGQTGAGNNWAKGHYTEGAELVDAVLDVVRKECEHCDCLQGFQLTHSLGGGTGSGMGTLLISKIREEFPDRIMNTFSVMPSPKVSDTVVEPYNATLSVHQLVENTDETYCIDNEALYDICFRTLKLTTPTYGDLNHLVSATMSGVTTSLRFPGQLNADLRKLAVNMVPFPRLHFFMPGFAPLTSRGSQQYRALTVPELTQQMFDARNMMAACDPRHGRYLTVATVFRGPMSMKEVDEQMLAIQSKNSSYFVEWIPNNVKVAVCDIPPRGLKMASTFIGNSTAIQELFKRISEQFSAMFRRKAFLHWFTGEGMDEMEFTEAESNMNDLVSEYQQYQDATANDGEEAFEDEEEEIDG
inactive: erlotinib 0.039 | [1] 0.051 | [2] -0.002 | [3] 0.017 | [4] 0 | [5] 0.005 | [6] 0.009 | [7] -0.013 | [8] 0.057 | IRAK-1-4 Inhibitor I -0.003 | ibrutinib -0.005 | [9] 0.012 | ralimetinib 0.023 | [10] -0.038 | [11] 0.027 | [12] 0.012 | [13] 0.025 | [14] -0.024 | [15] -0.009 | [16] 0.025
